Screening results from PubChem.
This is a sample that favours compounds with a hit; in the whole collection about 1.3% have one here.
TCR act = Activators of T cell receptors: qHTS campaign; 330,000 tested, under 10 active; primary human leukocytes, anti-CD3, IL-2 HTRF, 48 h; Potency, µM (titrated, usually from 9.22 µM), for the others: top-dose activation of IL-2 secretion, hits mostly activators; AID 504894, 2011; also: % of control where 0% means no effect
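Human primary leukocytes + a-CD3 beads + cpd, 48 hr; IL-2 in supernatant by HTRF (ex 320nm / em 665nm). No co-stimulatory signal supplied.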
BRCA1 expr act = qHTS Assay to Identify Small Molecule Activators of BRCA1 Expression; MCF7-BRCA1-FFLuc reporter, luminescence, 48 h; response scale: scaled: vehicle 0%, 10 µM genistein 100%; Potency, µM (series often up to 46.1 µM), for the others: at the highest dose activation, usual class: activators; 380,000 compounds, 1.1% hits; also: potency is read from the fitted curve at half-maximal effect; nearly all actives have a fitted effect of over 80% in size
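48 h compound treatment of MCF7-BRCA1-FFLuc cells (phenol-red free MEM, 37 °C), then 15 min with luciferase substrate and luminescence imaging.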
Mito fusion yeast = qHTS Assay for Small Molecule Inhibitors of Mitochondrial Division or Activators of Mitochondrial Fusion | S. cerevisiae fusion-defective mutant growth rescue, CellTiterGlo 48 h | Potency, µM (doses to about 46.1 µM), for the others: at the top dose growth rescue (activation), actives largely listed as activators | 320,000 compounds, 0.23% hits; also: potency is read from the fitted curve at half-maximal effect; % of control where 0% means no effect; nearly all actives have a fitted effect of over 45% in size
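Temperature-sensitive fusion-defective S. cerevisiae (e.g. fzo1-1, mgm1-5) were grown with compound in YPEG medium (3% ethanol, 3% glycerol) for 48 hours at 37C. Growth rescue was measured as viability by CellTiterGlo luminescence after 10 minutes at ambient.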
IL2 activator = qHTS of IL-2 Activators | IL-2 activation reporter assay, cell-based qHTS; stimulated with anti-CD3/CD4/CD28 beads; in transgenic mouse T cells | activation, % (series mostly up to about 46 µM) | 360,000 compounds, 0.065% hits; in the data active = activation above about 50%; inconclusive = mostly about 30% to 49%; also: 0% is about no effect
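Quantitative HTS in unstimulated transgenic mouse T cells, with memory T cells as non-tolerant control and PMA/ionomycin as tolerance-bypass control. Compound pretreatment lasted 60 minutes before 18 h bead stimulation; EGFP/DsRed fluorescence read.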
p53 reactivator = qHTS assay for re-activators of p53 using a Luc reporter. 320,000 compounds, 0.063% hits. H1299 p53-A138V BP100-luciferase reporter, luminescence, 24 h. Potency, µM (titrated, usually from 92.2 µM), without a hit: at the highest dose activity change, positive = activation, usual class: activators; also: potency is read from the fitted curve at half-maximal effect; % of control where 0% means no effect; nearly all actives have a fitted effect of over 45% in size
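H1299 (p53-null), stable ts p53-A138V + BP100-Luc; 1000 cells/well, Opti-MEM/10% FBS; cpd 4 pt, 1:5; 24 h, 37 deg C, 5% CO2; detection reagent 10 min RT; luminescence.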
Starred values were filed as active, the others as inactive; ! = a repeat was not active; [ ] = another dose, or the depositor's remark. Unless noted, calls follow the shape of the dose curve; as a rule, active = well fitted curve in the direction sought with a large enough effect; inconclusive = small, poorly fitted or top-dose-only effect, or another doubt; inactive = no such curve, though single readings can be large; an effect the other way counts as inactive or inconclusive.

How did Cc1ccc(O)c(NC(=S)NC(=O)CC(C)C)c1 do in these assays?
TCR act: 6%[46.1 µM]; BRCA1 expr act: 13µM*; Mito fusion yeast: 0%; IL2 activator: 4; p53 reactivator: inconclusive

Results for Cc1nc2ccc(NC(=O)N3CCCCC3)cc2s1 ?
BRCA1 expr act: 11µM*; Mito fusion yeast: -1%; IL2 activator: -2; p53 reactivator: 29%

What do the screens show for `Cn1cccc1C(=O)NCCc1ccccc1`?
TCR act: -11%; BRCA1 expr act: 2%; Mito fusion yeast: 1%; IL2 activator: -3; p53 reactivator: inconclusive

What do the screens show for `O=S(=O)(c1ccc2c(Cl)cccc2c1)N1CCN(c2nc(-c3cccs3)nc3ccccc23)CC1`?
BRCA1 expr act: -13%

How did Cc1cc(C)c2nc(N3CCC(C(=O)NCc4ccccn4)CC3)sc2c1 do in these assays?
TCR act: 0%; BRCA1 expr act: 4µM*; Mito fusion yeast: 1%; IL2 activator: -3; p53 reactivator: 2%

How did COc1ccc(S(=O)(=O)n2nc(C)c(S(=O)(=O)N3CCC(C)CC3)c2C)cc1C do in these assays?
BRCA1 expr act: 10%

Results for O=c1cc(-c2ccccc2)oc2cc(O)cc(O)c12 ?
TCR act: 7%; BRCA1 expr act: inconclusive; IL2 activator: -1

How did CC(Oc1ccc(Cl)cc1Cl)c1nc(-c2ccccn2)no1 (stereo not given) do in these assays?
TCR act: -2%; BRCA1 expr act: 11µM*; Mito fusion yeast: inconclusive; IL2 activator: -1; p53 reactivator: 18%

How did COc1ccc(Nc2nc(N)nc(CSc3nnc(N)s3)n2)cc1 do in these assays?
TCR act: 0%; BRCA1 expr act: inconclusive; Mito fusion yeast: 1%; IL2 activator: -1; p53 reactivator: inconclusive

Results for Cc1cccc(NC(=O)CC(=O)Nc2cccc(C)c2)c1 ?
TCR act: 5%; BRCA1 expr act: 18%; Mito fusion yeast: 0%; IL2 activator: -5; p53 reactivator: 6%

How did Cn1c2c(c3cnc4cc(Cl)ccc4c31)CNCC2 do in these assays?
BRCA1 expr act: -38%

What do the screens show for `O=C(c1ccco1)N1CCn2c1nc1ccccc12`?
TCR act: -3%[46.1 µM]; BRCA1 expr act: 7.1µM*; Mito fusion yeast: 0%; IL2 activator: 1; p53 reactivator: 28%

How did CN1CCN(C(=O)c2ccc(COc3ccc(C(C)(C)C)cc3)o2)CC1 do in these assays?
TCR act: 5%; BRCA1 expr act: 3.5µM*; Mito fusion yeast: 0%; IL2 activator: -1; p53 reactivator: 11%

What do the screens show for `CCN(CC)c1ccc(/C=C/C(=O)C2C(=O)C=C(C)OC2=O)cc1` (stereo not given)?
TCR act: -5%; BRCA1 expr act: 5.6µM*; Mito fusion yeast: 0%; IL2 activator: 11; p53 reactivator: inconclusive

Results for CC(=O)c1ccc(Nc2ccc(-c3ccccc3C)nn2)cc1 ?
TCR act: -12%; BRCA1 expr act: 6.3µM*; Mito fusion yeast: 16%; IL2 activator: -2; p53 reactivator: 4%

Results for CCN(CC)C(=O)c1ccc(/C=C/c2c[nH]c3ccccc23)[n+](C)c1 ?
TCR act: 15%[46.1 µM]; BRCA1 expr act: -11%; IL2 activator: 79*; p53 reactivator: inconclusive

How did CCOc1nc(C)ccc1-c1noc(-c2ccccn2)n1 do in these assays?
TCR act: 1%; BRCA1 expr act: 35%; Mito fusion yeast: 3%; IL2 activator: -1; p53 reactivator: inconclusive

How did COC(=O)C1=C(C)NC(C)=C([N+](=O)[O-])C1c1ccccc1C(F)(F)F (stereo not given) do in these assays?
TCR act: 1%; BRCA1 expr act: 0%; Mito fusion yeast: 13µM*; IL2 activator: 0; p53 reactivator: -4%

How did CN(C)c1ccc(Nc2nc(-c3cccnc3)cs2)cc1 do in these assays?
TCR act: 5%; BRCA1 expr act: -9%; Mito fusion yeast: 0%; IL2 activator: 0; p53 reactivator: 22%

What do the screens show for `Cc1ccc(-c2n[nH]c3c2C(c2cccs2)N(c2ccc(Cl)cc2)C3=O)cc1` (stereo not given)?
BRCA1 expr act: -62%

Results for NS(=O)(=O)c1ccc(N/C=C\C(=O)c2ccc(F)cc2)cc1 ?
BRCA1 expr act: 1µM*; Mito fusion yeast: -1%; IL2 activator: -1; p53 reactivator: 7%

How did O=C(Nc1ccc2nc(-c3ccc(Br)o3)[nH]c2c1)c1cccs1 do in these assays?
TCR act: 4%; BRCA1 expr act: 10µM*; Mito fusion yeast: 0%; IL2 activator: 2; p53 reactivator: 28%

What do the screens show for `COC(=O)CN1C(=O)S/C(=C/c2ccc(N3CCCCC3)o2)C1=O`?
TCR act: 6%; BRCA1 expr act: 10µM*; Mito fusion yeast: -4%; IL2 activator: 26; p53 reactivator: -9%

Results for CC(=O)c1ccc(OC(C)c2nc3ccccc3s2)cc1 (stereo not given) ?
TCR act: 6%; BRCA1 expr act: 6.3µM*; Mito fusion yeast: 14%; IL2 activator: -2; p53 reactivator: 24%

How did CC(C)c1ccc(/C=C2\C=Cc3ccccc32)cc1 do in these assays?
BRCA1 expr act: 39%

What do the screens show for `CC(C)OCCOc1ccc2oc(-c3ccco3)cc(=O)c2c1`?
BRCA1 expr act: 8.9µM*; Mito fusion yeast: 3%; IL2 activator: -1

Results for CC(=O)c1cccc(OCc2cc(C(=O)N3C[C@H]4CC[C@H]3C4)no2)c1 ?
TCR act: -6%; BRCA1 expr act: inconclusive; Mito fusion yeast: -2%; IL2 activator: -4; p53 reactivator: inconclusive

Results for Cc1ccc(NC(=O)/C=C/c2ccc([N+](=O)[O-])s2)c(C)c1 ?
TCR act: -3%[46.1 µM]; BRCA1 expr act: -56%; Mito fusion yeast: 7%; IL2 activator: 0; p53 reactivator: -46%

What do the screens show for `O=C(CNC(=O)c1ccccc1F)Nc1ccc2c(c1)OCO2`?
TCR act: 1%; BRCA1 expr act: 7.9µM*; IL2 activator: -1; p53 reactivator: inconclusive

Results for COc1ccc(S(=O)(=O)Nc2cccc3cccnc23)c([N+](=O)[O-])c1 ?
BRCA1 expr act: -71%

How did COc1ccc(NC(=O)Nc2cccs2)cc1OC do in these assays?
BRCA1 expr act: 90%; Mito fusion yeast: -1%; IL2 activator: -1; p53 reactivator: 5%

What do the screens show for `CN(C)c1ccc(/C=C/c2ccnc3ccc(Br)cc23)cc1`?
BRCA1 expr act: -20%

Results for O=C(CNC(=O)c1ccccc1F)N/N=C/c1cccs1 ?
TCR act: 2%; BRCA1 expr act: 10µM*; Mito fusion yeast: 6%; IL2 activator: -4; p53 reactivator: 15%

What do the screens show for `CN(C)c1ccc(/C=N\Nc2ccccn2)cc1`?
TCR act: 11%; BRCA1 expr act: inconclusive; Mito fusion yeast: -3%; IL2 activator: 1; p53 reactivator: 25%
